Laboratory results from PubChem BioAssay AID463173 (ICCB-Longwood Screening Facility, Harvard Medical School, 2010).
In all, about 52,000 compounds went through this assay and about 4,300 (8.3%) were called active. Rule as the data show it: active = survival mostly below about 52% (no sharp cut-off); inactive = mostly above about 56%. This excerpt belongs to a sample that is enriched for actives.

Each compound was assayed on DeltatarO mutant (assay: growth inhibition of S. aureus wild type versus tarO mutant, primary screen, teichoic acid synthesis inhibitors, RN4220, OD600 (AID 463173)). Settings: OD600, 18 h, active compounds read low, screened at 18.75 µg/mL (by protocol).
`Ic1ccc(Nc2nc3nonc3nc2N/N=C\c2ccco2)cc1` was tested, and the survival was 53% (inactive).
In the case of `COC(=O)C1CCN(S(=O)(=O)c2cc3c4c(c2)CC(=O)N4CCC3)CC1`, the survival is reported as 37% (active).
In the case of `CCOc1ccccc1N(C)C(=O)c1cc2c(s1)-c1ccccc1OC2`, the survival is reported as -2% (active).
For `CCCN(C(=O)Cn1c(=O)oc2cc(Cl)ccc21)c1ccc(C(C)C)cc1`, the survival was 15% (active).
`Cc1ccc(-n2c(=O)c3sccc3n(Cc3cc(=O)n4ccccc4n3)c2=O)cc1` was tested, and the survival was 63% (active).
For `Cc1cccc(C(=O)N2CCc3cc(CNC(=O)CSc4ccccc4)ccc32)c1`, the survival was 77% (inactive).
With `COc1ccc(Cc2nc3c4cnn(-c5ccccc5F)c4ncn3n2)cc1` the survival was 81% (inactive).
For `Cc1cc(C)cc(NS(=O)(=O)c2ccc3[nH]cc(C(=O)N4CCCCC4)c(=O)c3c2)c1`, the survival was 83% (inactive).
In the case of `COC(=O)c1c(SCC(=O)Nc2ccccc2OC)[nH]c2ccccc2c1=O`, the survival is reported as 55% (inactive).
For `CC(C)OCCCNC(=O)CSc1c2c(nc3ccc(Cl)cc13)CCCC2`, the survival was 71% (inactive).
In the case of `CC(C)CCNC(=O)c1cn(C)c2ccc(S(=O)(=O)N3CCCC3)cc2c1=O`, the survival is reported as 138% (inactive).
For `COc1cc2c(C(=O)N3CCN(c4cccc(C)c4)C(C)C3)cn(CC(C)C)c(=O)c2cc1OC` (centres undefined), the survival was 46% (active).
`O=C(NCc1ccccc1Cl)C1CCCN(C(=O)c2cnn(-c3ccc(F)cc3)c2-n2cccc2)C1` (centres undefined) was tested, and the survival was 67% (inactive).
With `CCCCS(=O)(=O)c1oc(-c2ccc(F)cc2)nc1S(=O)(=O)c1ccc(C)cc1` the survival was 30% (active).
With `CC(C)=CC(=O)Nc1nnc(Cc2ccccc2)s1` the survival was 55% (inactive).
`Cc1oc(C)c2c(=O)cc(-c3ccc4c(c3)OCO4)cc(OC(=O)c3ccccc3Br)c12` was tested, and the survival was 106% (inactive).
For `Cc1ccc(C)c(Nc2nn3c(=O)c4cc5c(cc4nc3s2)OCO5)c1`, the survival was 37% (active).
With `O=C(CSc1ccccc1)N1CCc2c([nH]c3ccccc23)C1c1ccc(Cl)cc1` (centres undefined) the survival was 52% (active).
With `CCOc1cccc(C2c3[nH]c4ccccc4c3CCN2C(=O)CSc2ccccc2)c1` (centres undefined) the survival was 71% (inactive).
With `CC(C)C(c1nnnn1C(C)(C)C)N(Cc1cc2cc3c(cc2[nH]c1=O)OCCO3)C1CCCCC1` (centres undefined) the survival was 109% (inactive).
For `COc1cccc(C(=O)Nc2nnc(S(=O)(=O)N3CCCc4ccccc43)s2)c1`, the survival was 18% (active).
In the case of `COc1cccc(CNC(=O)CSc2ncc3c(n2)-c2cc(Cl)ccc2N(C)S3(=O)=O)c1`, the survival is reported as 92% (inactive).
With `O=C(C1CCC(CNS(=O)(=O)c2ccc(Br)s2)CC1)N1CCN(c2ccc(F)cc2)CC1` (centres undefined) the survival was 74% (inactive).
For `NC(=O)C1CCN(S(=O)(=O)c2ccc(N3CCCCS3(=O)=O)cc2)CC1`, the survival was 116% (inactive).
`Cc1cc(C)cc(NC(=O)NCCc2c(C)nn(C)c2C)c1` was tested, and the survival was 64% (inactive).
With `CCOC(=O)c1c(C)[nH]c(CCC(=O)NC(C)c2ccccc2)c1C` (centres undefined) the survival was 94% (inactive).
In the case of `COc1ccc(CCNC(=O)c2cc(S(=O)(=O)N3CCCC(C)C3)cn2C)cc1OC` (centres undefined), the survival is reported as 47% (active).
`Cc1ccc(Nc2ccc(N3CCN(C(=O)c4cccc([N+](=O)[O-])c4)CC3)nn2)cc1` was tested, and the survival was 85% (inactive).
For `Cc1ccc(-c2nc(N3CCN(c4ccccc4Cl)CC3)c3ccccc3n2)cc1`, the survival was 52% (inactive).
In the case of `CCOC(=O)c1c(S(=O)(=O)N2CCC(C(=O)Nc3cccc(C)n3)CC2)c(C)n(C)c1C`, the survival is reported as 94% (inactive).
For `O=C1CC(c2ccccc2)Cc2[nH]c(=O)c(-c3nc(-c4ccc(F)cc4)cs3)cc21` (centres undefined), the survival was 154% (inactive).
With `O=C(NC1CCCCC1)c1ccc(Cn2c(SCc3ccccc3)nc3cccnc32)cc1` the survival was 83% (inactive).
For `CC(C)Cn1c(=O)c2ccccc2n2c(CCC(=O)NC(C)c3ccccc3)nnc12` (centres undefined), the survival was 87% (inactive).
In the case of `CCOc1ccc(N(CC)C(=O)c2cc3c(s2)-c2ccccc2OC3)cc1`, the survival is reported as 76% (inactive).
In the case of `COc1ccc(C)cc1Nc1nc(-c2cccc(Cl)c2)c2c(n1)-c1ccccc1OC2`, the survival is reported as 68% (inactive).
In the case of `COc1ccc(Nc2nc(N)nc(N)c2S(=O)(=O)c2ccccc2)cc1`, the survival is reported as 78% (inactive).
In the case of `CN(C)c1ccc(C(CNS(=O)(=O)c2ccc(Br)cc2)N2CCOCC2)cc1` (centres undefined), the survival is reported as 74% (inactive).
`O=C(Cn1c(C(=O)N2CCOCC2)cc2sccc21)c1ccccc1` was tested, and the survival was 99% (inactive).
With `O=C(C1CCCN(S(=O)(=O)c2cccc3nsnc23)C1)N1CCN(c2ccccc2Cl)CC1` (centres undefined) the survival was 107% (inactive).
`Cn1c(-n2cccc2)c(-c2c(-c3ccccc3)[nH]c3c2c(=O)[nH]c(=O)n3C)c(=O)[nH]c1=O` was tested, and the survival was 60% (inactive).
For `CCN(Cc1ccc(OC)cc1)c1ccc(-c2nc(-c3ccncc3)no2)cc1[N+](=O)[O-]`, the survival was 41% (active).
`COc1cccc(Cn2c(SCC(=O)N(C)c3ccccc3)nc3ccccc32)c1` was tested, and the survival was -4% (active).
`O=C1[C@@H]2CSC(c3ccc(C(F)(F)F)cc3)N2C(=O)N1c1ccccc1` (some centres undefined) was tested, and the survival was 81% (inactive).
In the case of `Cn1c(=O)c2c(nc(Oc3ccccc3)n2Cc2c(Cl)cccc2Cl)n(C)c1=O`, the survival is reported as 84% (inactive).
In the case of `CC(NC(=O)c1cc(-c2ccc(Cl)cc2)on1)c1ccccc1` (centres undefined), the survival is reported as 142% (inactive).
With `O=C(NCc1ccccc1Cl)C1CCCN(c2nc3ccccc3n3cccc23)C1` (centres undefined) the survival was 46% (active).
`Cc1ccc(N2CC(NC(=O)c3cc4ccccc4o3)CC2=O)cc1` (centres undefined) was tested, and the survival was 99% (inactive).
For `CCc1ccc2oc(C(=O)Nc3nc(-c4ccccc4)ns3)c(C)c2c1`, the survival was 53% (inactive).
`COc1cccc(-c2cc(C(F)(F)F)nc(NCCc3ccc(OC)c(OC)c3)n2)c1` was tested, and the survival was 4% (active).
For `CCOC(=O)c1c(-c2ccccc2)oc2ccc(OCc3cccc(Br)c3)cc12`, the survival was 38% (active).
In the case of `COc1ccc(-n2c(=O)c3c4c(sc3n(Cc3ccc(F)cc3)c2=O)CCCC4)c(OC)c1`, the survival is reported as 47% (inactive).
`COc1ccccc1-c1noc(-c2ccc(NC3CCCCC3)c([N+](=O)[O-])c2)n1` was tested, and the survival was 41% (active).
For `CNC(=O)CSc1ncnc2sc3c(c12)CCCC3`, the survival was 80% (inactive).
For `CCC(=O)N1CCc2cc(S(=O)(=O)NC(CC(C)C)C(=O)NCc3ccc(C)cc3)ccc21` (centres undefined), the survival was 97% (inactive).
For `COc1ccc(NC(=O)c2oc3ccccc3c2NC(=O)c2cc3ccccc3o2)c(OC)c1`, the survival was 72% (inactive).
For `O=C(OCc1cc(=O)n2nc(-c3cccs3)sc2n1)c1ccccc1Br`, the survival was 75% (inactive).
For `CC1=CC(C)(C)N(C(=O)Cc2ccccc2)c2ccccc21`, the survival was 115% (inactive).
`CCOC(=O)CNC(=O)CC(c1cc(OC)c(OC)c(OC)c1)N1Cc2ccccc2C1=O` (centres undefined) was tested, and the survival was 47% (active).
`Cc1ccc(NC(=O)c2ccc(=O)n(CC(=O)Nc3ccccc3)n2)cc1` was tested, and the survival was 85% (inactive).
For `COc1cccc(/C=N/NC(=O)COc2c(C)cccc2C)c1O`, the survival was 88% (inactive).
In the case of `Cc1cc(C)c(C#N)c(SCC(=O)Nc2sc3c(c2C#N)CCC(C(C)(C)C)C3)n1` (centres undefined), the survival is reported as 75% (inactive).
For `COc1cc(C2CC(=O)c3c([nH]c(C(=O)OCC4CCCCC4)c3C)C2)cc(OC)c1OC` (centres undefined), the survival was 82% (inactive).
For `COc1ccccc1N1CCN(C(=O)Cc2c(C(=O)O)c(C)cn2C)CC1`, the survival was -5% (active).
In the case of `O=C(NCc1ccccc1)c1ccc2c(c1)CCN2S(=O)(=O)c1ccccc1`, the survival is reported as 36% (active).
For `CCOC(=O)N1CCC(NC(=O)c2ccc3c(c2)N(Cc2ccccc2C)C(=O)c2ccccc2S3=O)CC1` (centres undefined), the survival was 53% (inactive).
With `Cc1cc(C)c2nc(C)cc(Nc3cccc(C(=O)O)c3)c2c1` the survival was 70% (inactive).
`CN(C)S(=O)(=O)c1ccc(C(=O)NCCSc2c(-c3ccc(Br)cc3)[nH]c3ccccc23)cc1` was tested, and the survival was 74% (inactive).
In the case of `COc1ccccc1CNC(=O)c1cnc2sc(N3CCCCC3)nn2c1=O`, the survival is reported as 66% (inactive).
In the case of `O=c1ccn2c(n1)OC1C(O)C(CO)OC12` (centres undefined), the survival is reported as 83% (inactive).
For `CC(C)C(OC(=O)c1cc2occc2n1C(C)C)C(=O)NCC1CCCO1` (centres undefined), the survival was 67% (inactive).
In the case of `CCOc1ccc(CC(=O)NCCc2csc(-c3ccc(C)cc3)n2)cc1`, the survival is reported as 88% (inactive).
In the case of `COc1ccc(OC)c(-c2noc(N3CCN(c4cccc(C(F)(F)F)c4)CC3)n2)c1`, the survival is reported as 124% (inactive).
With `CCCN(C(=O)C1CC1)c1nnc(-c2ccc(Cl)cc2)s1` the survival was 79% (inactive).
For `Cn1c(=O)c2c(nc(SCC(=O)Nc3ccccc3F)n2Cc2ccccc2F)n(C)c1=O`, the survival was 65% (inactive).
`COc1ccccc1CNC(=O)CCc1c(C)nc2cc(-c3ccc(Cl)cc3)nn2c1C` was tested, and the survival was 129% (inactive).
In the case of `Cc1cccc(C)c1NC(=O)CSc1nc(-c2ccccc2)nc2c1Cc1c(CO)cnc(C)c1O2`, the survival is reported as 87% (inactive).
For `CC(=O)c1cc(C(=O)Nc2cc(C)cc(C)c2)c2ccccn12`, the survival was 43% (inactive).
`CCOC(=O)c1ccc(NS(=O)(=O)c2ccc(Br)s2)cc1` was tested, and the survival was 38% (active).
`COc1ccccc1NC(=O)c1c(NC(=O)COc2ccccc2)sc2c1CCCCC2` was tested, and the survival was 85% (inactive).
For `CCCn1c(NCc2ccccc2F)nc2ccccc21`, the survival was 90% (inactive).
In the case of `Cc1ccc(S(=O)(=O)c2nnn3c2nc(NCc2ccc4c(c2)OCO4)c2sccc23)cc1`, the survival is reported as 113% (inactive).
With `COc1ccc(NC(=O)C2=C(C)Nc3ncnn3C2c2ccccn2)cc1` (centres undefined) the survival was 81% (inactive).
For `O=C(CC(NCc1ccccc1)C(=O)O)NC1CCCCC1` (centres undefined), the survival was 102% (inactive).
For `CC1CCN(C(=O)Cn2cc(SCC(=O)Nc3ccccc3)c3ccccc32)CC1`, the survival was 67% (inactive).
For `CCOc1ccccc1NC(=O)c1sc2nc3n(c(=O)c2c1C)CCCCC3`, the survival was 45% (inactive).
In the case of `COc1ccc(-c2cc(C(F)(F)F)n3nc(-c4ccc(Cl)cc4)cc3n2)cc1OC`, the survival is reported as 48% (inactive).
With `CCOc1ccc(NC(=O)CCc2c(C)nc3cc(-c4ccccc4OC)nn3c2C)cc1` the survival was 53% (active).
In the case of `CCOC(=O)C(=O)Nc1c(C(=O)Nc2cccc(F)c2)oc2ccccc12`, the survival is reported as 97% (inactive).
`Cc1ccc(CNC(=O)CCS(=O)(=O)c2cc3c4c(c2)CCN4C(=O)CC3)cc1` was tested, and the survival was 67% (inactive).
